CIT2 TOR yeast – modulators of CIT2-GFP expression in yeast, primary screen, S. cerevisiae, GFP fusion, multiplex flow cytometry, MLPCN library | S. cerevisiae CIT2-GFP strain, 3 h; 100 means same as DMSO wells | GFP response vs DMSO, % at 10 µM | actives 0.065% (n = 320,000) | AID 2029, 2009;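 active means GFP response relative to DMSO above a set limit, near the screen mean plus 3 SD, cut at about 150% in these data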;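 further: ratio of well median GFP fluorescence to mean of DMSO wells on the plate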
RPL19A TOR yeast – RPL19A-GFP expression modulators in yeast, primary screen, cell-based, S. cerevisiae, multiplex flow cytometry, MLPCN; actives 0.3% (n = 330,000); S. cerevisiae RPL19A-GFP strain, 3 h; stronger effect = lower value; percent response vs DMSO, % at 10 µM;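 active means percent response vs DMSO below 50%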;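 further: median channel GFP fluorescence of the barcoded RPL19A-GFP strain; ratio of sample median GFP to plate DMSO average so 100% = DMSO; lower means less RPL19A-GFP as with rapamycin TOR inhibition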
AGP1-GFP MLPCN – modulators of AGP1-GFP expression in yeast TOR pathway, primary screen, cell-based, multiplex flow cytometry, S. cerevisiae, MLPCN library. 3 h; GFP as percent of DMSO wells. GFP response vs DMSO, % at 10 µM. actives 0.02% (n = 320,000). AID 2066, 2009;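 active means GFP response relative to DMSO above a set limit, near screen average plus 3 SD, cut at about 150% in these data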;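 further: median GFP channel fluorescence of the gated AGP1 strain per well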
MEP2 TOR yeast – modulators of MEP2-GFP levels in yeast, primary screen, S. cerevisiae, multiplex flow cytometry, MLPCN library | AID 2016, 2009 | S. cerevisiae MEP2-GFP strain, 3 h; 100% = DMSO control level | actives 0.51% (n = 330,000) | GFP response vs DMSO, % at 10 µM;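 active means GFP response versus DMSO above a set limit, roughly screen mean plus 3 SD, cut at about 180% in these data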;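 further: median GFP fluorescence of the barcode-gated MEP2-GFP cells per well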
LAP4 TOR yeast – modulators of LAP4-GFP expression in yeast, primary screen, S. cerevisiae, multiplex flow cytometry, MLPCN library; 3 h; median GFP as percent of DMSO wells; GFP response vs DMSO, % at 10 µM; actives 0.34% (n = 320,000);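 active means GFP response vs DMSO above a set limit, about the screen mean plus 3 SD, cut at about 150% in these data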
LAP4-GFP pick2 – LAP4-GFP expression modulators in yeast, confirmation, cell-based, second cherry pick, flow cytometry. shares compounds with LAP4 TOR yeast. S. cerevisiae LAP4-GFP strain, 3 h. GFP response vs DMSO, % at 10 µM. actives 20% (n = 590). AID 2621, 2010;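 active means GFP signal as percent of the solvent control above about 150%, meaning raised reporter expression, limit read from the data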;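 further: ratio of well median GFP fluorescence to plate DMSO mean so 100% = DMSO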
MEP2-GFP pick2 – modulators of MEP2-GFP levels in yeast, confirmation, S. cerevisiae, flow cytometry GFP, second cherry picks; AID 2622, 2010; GFP response vs DMSO, % at 10 µM; actives 10% (n = 590); shares compounds with LAP4 TOR yeast; S. cerevisiae MEP2-GFP strain, 3 h;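 active means GFP signal above 150% of the solvent control wells, that is a rise of more than half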;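 further: median channel GFP fluorescence of all gated yeast cells per well; ratio of median GFP to plate DMSO average so 100% = DMSO level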
RPL19A GFP CP2 – RPL19A-GFP modulators in TOR pathway yeast, confirmation, cell-based, S. cerevisiae, flow cytometry, second cherry pick; S. cerevisiae RPL19A-GFP strain, 3 h; stronger effect = lower value; 100% means same as DMSO wells; shares compounds with LAP4 TOR yeast; AID 2623, 2010; actives 3% (n = 590); GFP response vs DMSO, % at 10 µM;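 active means under 65% GFP response relative to DMSO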;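 further: median GFP channel fluorescence per well over the all cells gate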
CIT2-GFP pick2 – modulators of CIT2-GFP expression in yeast, confirmation, flow cytometry, second cherry pick, single plex; shares compounds with LAP4 TOR yeast; S. cerevisiae CIT2-GFP strain, 3 h; DMSO control wells read 100%; GFP response vs DMSO, % at 10 µM; actives 8% (n = 590); AID 2624, 2010;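 active means GFP response vs DMSO above about 150%, limit read from the data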;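 further: median green fluorescence per well over all gated yeast cells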
AGP1 GFP CP2 – AGP1-GFP expression modulators, hit retest, confirmation, cell-based, flow cytometry, S. cerevisiae, cherry pick set 2; S. cerevisiae AGP1-GFP strain, 3 h; 590 tested, under 10 active; percent response vs DMSO, % at 10 µM; shares compounds with LAP4 TOR yeast;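 active means over 150 percent of DMSO response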;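 further: median GFP channel fluorescence over all cells without mother daughter split; sample median GFP divided by mean DMSO control so 100% equals DMSO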
Yeast autofluor – compound autofluorescence in yeast s288c, dose response, artefact control for yeast TOR pathway GFP screen, s288c strain. shares compounds with LAP4 TOR yeast. S. cerevisiae s288c, 520 nm autofluorescence, flow cytometry, 3 h; stronger effect = higher value; zero means same as solvent-only cells. fluorescence change (kMESF span) at 33 µM. 610 tested, under 10 active;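 active means fluorescence span over the dose series, or activity score, above about 33, limit read from the data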
s288c autofl DR – autofluorescence of compounds in yeast s288c, dose response, artefact control for yeast TOR pathway GFP screen, primary hits, KU SAR, s288c parental | shares compounds with LAP4 TOR yeast | 110 tested, under 10 active | fluorescence change (span) at 33 µM | S. cerevisiae s288c parental, compound autofluorescence, flow cytometry, 3 h;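 active means fluorescence change span, or the activity score built from it, above 25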
TORC1 bypass gr – wild-type yeast growth inhibition sparing TORC1 bypass cells, mechanism study for yeast TOR pathway GFP screen, BY4741 wild type, TORC1 bypass strain; shares compounds with LAP4 TOR yeast; S. cerevisiae BY4741 spot growth rating, 48-72 h; stronger effect = lower value; growth rating (0-3) at 30 µM; 120 tested, under 10 active;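 active means growth rating at most 1 for wild type yeast while the TORC1 bypass strain still grows fully, rated 3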
Starred values were filed as active, the others as inactive; . = no result given. Only some compounds are listed: those with a hit (about 0.93% of all), similar ones and a draw of the others.

SMILES	CIT2 TOR yeast	RPL19A TOR yeast	AGP1-GFP MLPCN	MEP2 TOR yeast	LAP4 TOR yeast	Yeast autofluor	others
CCc1ccc(OCC(=O)NNC(=S)NC(=O)C2CC2)c(Br)c1	88	106	94	116	166*	0.71	s288c autofl DR=0.73;TORC1 bypass gr=3
CC(C)OC(=O)CSc1nc2ncccc2[nH]1	97	94	107	93	171*	.	LAP4-GFP pick2=98;MEP2-GFP pick2=103;RPL19A GFP CP2=99;CIT2-GFP pick2=105;AGP1 GFP CP2=101
COc1ccc(C(=O)/C=C2/C(=O)Nc3ccccc32)cc1OC	102	108	105	103	95	-2.1
CCOC(=O)CN(C(=O)c1ccccc1[N+](=O)[O-])C(C)(C)C	107	96	106	94	105	.
CON(C)S(=O)(=O)c1cccc(C(=O)N(CC(=O)Nc2ccccc2C(F)(F)F)Cc2ccco2)c1	97	100	100	102	100	.
COc1ccc(C(=O)NCCNc2nc3cc(C)c(C)cc3cc2C)cc1	114	99	107	111	104	.
CNc1nc(N)cc(Oc2cccc(Cl)c2)n1	.	.	.	.	.	.	TORC1 bypass gr=3
COc1ccc2cc(C(C)C(=O)N3CCC(C)CC3)ccc2c1 (stereo not given)	103	95	99	107	106	.
Cc1ccc(NC(=O)CS(=O)c2ccccc2N)c(C)c1 (stereo not given)	108	78	73	132	90	.
CCOC(=O)c1c(C)oc2c1c(C(c1ccncc1)N1CCOCC1)c(O)c1ccccc12 (stereo not given)	92	89	.	93	185*	2.6
Cc1ccc(C2=NOC(=O)/C2=C\c2ccc(C)o2)cc1	58	88	78	74	203*	4.3	s288c autofl DR=1.8;TORC1 bypass gr=3
Cc1ccc(CN2CCN(Cc3cc4ccccc4o3)CC2CCO)cc1 (stereo not given)	97	98	93	102	87	.
COc1ccc([C@@H]2CC=C(C(=O)O)CN2S(=O)(=O)c2ccc(Cl)cc2)cc1	110	96	85	83	131	.
CC(C)c1cc(-c2cc(C(=O)NCc3ccccc3)on2)nc(NCC2CC2)n1	63	91	80	92	144	.	LAP4-GFP pick2=117;MEP2-GFP pick2=103;RPL19A GFP CP2=96;CIT2-GFP pick2=109;AGP1 GFP CP2=100
Cc1cc(C)nc(Nc2n[nH]c(COc3ccc4ccccc4c3)n2)n1	93	96	101	104	105	.
O=C(OCC(=O)N1CCN(C(=O)c2ccco2)CC1)c1cc(-c2ccc(F)cc2)nc2ccccc12	105	72	129	104	187*	-0.1	LAP4-GFP pick2=148;MEP2-GFP pick2=201*;RPL19A GFP CP2=72;CIT2-GFP pick2=133;AGP1 GFP CP2=120;s288c autofl DR=0.29;TORC1 bypass gr=3
COc1ccc(N=Cc2nc(-c3ccccc3)oc2OC(C)=O)cc1	89	103	101	98	120	0
CNc1nc(N)cc(Nc2ccccc2F)n1	.	.	.	.	.	.	TORC1 bypass gr=3
Cc1nnc(N2CCCC(C(=O)Nc3cc(F)ccc3F)C2)c2nn(-c3ccccc3)c(C)c12 (stereo not given)	107	105	106	103	100	.
COc1ccccc1N1C(=O)c2cccc3c(C(=O)O)ccc(c23)C1=O	90	90	94	94	92	0.2
CC(OC(=O)c1ccccc1Oc1ccccc1)C(=O)NC1CC1 (stereo not given)	103	105	102	108	101	.
CC(Oc1ccc(Cl)cc1)C(=O)NNC(=S)NC(=O)c1ccco1 (stereo not given)	112	88	102	101	242*	0.91	s288c autofl DR=0.52;TORC1 bypass gr=3
COc1cc(/C=C2\C(=O)N(CCC#N)N=C2C)c(Br)cc1OC(C)C	89	105	87	92	192*	-0.41
CCOC(=O)N1CCN(Cc2nnc(-c3ccccc3C)o2)CC1	105	106	103	105	101	.
COC(=O)C1CCN(C(=O)/C=C/c2ccc3c(c2)OCO3)CC1	97	102	95	103	93	.
CCOc1cc(/C=N/NC(N)=O)ccc1OCC(=O)Nc1ccc(C)c(C)c1	99	97	106	100	106	.
Cn1nc(CC(=O)Nc2ncc(Br)s2)c2ccccc2c1=O	99	64	26	158	92	.	LAP4-GFP pick2=96;MEP2-GFP pick2=103;RPL19A GFP CP2=100;CIT2-GFP pick2=106;AGP1 GFP CP2=99
C[C@]12C=CC(=O)C=C1CCC1C2CC[C@@]2(C)C1CCC21OCCO1 (stereo not given in full)	105	98	94	91	89	.
Cc1cc(Cl)ccc1N(CC(=O)NCCSCc1ccco1)S(C)(=O)=O	100	60	45	166	98	.	LAP4-GFP pick2=101;MEP2-GFP pick2=96;RPL19A GFP CP2=102;CIT2-GFP pick2=117;AGP1 GFP CP2=96
